The campaign covered roughly 16,000 compounds. About 5,700 (36%) were called active. Roughly 24% stayed inconclusive and do not appear here. The list shows a part of the results. Values without a mark were called inactive. Calls come from the whole dose curve; as a rule, active = well fitted curve in the direction sought with a large enough effect; inconclusive = small, poorly fitted or top-dose-only effect, or effect the other way; inactive = no such curve, though single readings can be large or run the other way.

Broadly, the AC50 is the concentration giving half of the maximal activity seen.
% is set by controls: 0 for no effect and ±100 for the full control effect.

In the assay the target is Cytochrome P450 1A2 (Homo sapiens) (UniProt P05177). The assay is described as follows: Cytochrome panel assay with activity outcomes. Conditions: recombinant CYP, pro-luciferin dealkylation, luminescence, p450-cyp1a2; series mostly up to 57.1 µM; activity, negative = inhibition: at the top concentration.
Sequence of Cytochrome P450 1A2 (Homo sapiens) (P05177 whole entry, looked up): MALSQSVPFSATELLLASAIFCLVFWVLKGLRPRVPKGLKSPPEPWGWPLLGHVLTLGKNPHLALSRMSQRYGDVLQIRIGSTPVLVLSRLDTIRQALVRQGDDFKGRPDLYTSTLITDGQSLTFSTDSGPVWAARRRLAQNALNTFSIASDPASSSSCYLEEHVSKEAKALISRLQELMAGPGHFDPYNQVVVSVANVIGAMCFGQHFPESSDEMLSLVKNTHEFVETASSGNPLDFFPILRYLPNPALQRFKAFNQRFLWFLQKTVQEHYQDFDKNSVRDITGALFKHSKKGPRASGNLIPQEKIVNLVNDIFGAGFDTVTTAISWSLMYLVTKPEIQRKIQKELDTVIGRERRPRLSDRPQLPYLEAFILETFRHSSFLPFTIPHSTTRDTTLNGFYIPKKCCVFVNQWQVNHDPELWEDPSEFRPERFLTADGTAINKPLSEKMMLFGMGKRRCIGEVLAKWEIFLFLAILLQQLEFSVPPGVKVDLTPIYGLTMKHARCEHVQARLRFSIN
For `COc1ccccc1CN1CCC2(CC1)CCN(C(C)=O)CC2`, the AC50 entry was “inactive”.
For `CCOc1ccc(N/N=C(/C#N)C(N)=O)cc1`, the AC50 is 5010 nM (active).
Regarding `Cc1noc(C)c1C(=O)N1CCC2(CC1)CN(c1ccccc1)C2`, the “activity, negative = inhibition” value was -18.7%.
Regarding `CCCCCC(=O)Nc1cccc(-c2nc3ncccc3o2)c1`, the AC50 was 2000 nM (active).
`OC[C@@H]1O[C@@H](N2CCN([C@@H]3O[C@@H](CO)[C@@H](O)[C@H](O)[C@H]3O)CC2)[C@@H](O)[C@H](O)[C@H]1O`: the “activity, negative = inhibition” value is -9.68% [at 2.29 µM].
As to `Clc1ccccc1NN(Cc1ccccn1)c1ccccc1Cl`, the activity, negative = inhibition is -22.4% [at 2.29 µM].
Consider `CCOc1ccc(N(C(C)C(=O)NC(C)CC)S(C)(=O)=O)cc1` (stereo unspecified), for which the “activity, negative = inhibition” value was -7.41%.
Take `CC(=O)NCCNc1ncncc1-c1ccc(N(C)C)cc1`: the AC50 is 6310 nM (active).
Consider `CCSc1nc2sc3c(c2c(=O)[nH]1)CC(C)(CC)OC3` (stereo unspecified), for which the “activity, negative = inhibition” value was -26.5%.
Still for that read-out and setting: next, `COC(=O)N1CCC2(CC1)CCN(c1ccccn1)CC2`: 2.64%.
As to `O=C(/C=C\C=C/c1ccc2c(c1)OCO2)N1CCCCC1`, the AC50 is 3160 nM (active).
The same measure, in the same setting: next, `Cc1cc2[nH]c(=O)c3ccccc3n2n1`: 1260 nM (active).
In the case of `COc1ccc(N2CCC(CNC(=O)Nc3ccc(OC)cc3OC)C2)cc1` (stereo unspecified), the AC50 was 12600 nM (active).
In the case of `CC(C)CC1NC(=S)N(C2CCCCC2)C1=O` (stereo unspecified), the “activity, negative = inhibition” value was -15.6%.
As for `CC(C)C(=O)Nc1ccc(NC(=O)c2cccnc2)cn1`, the “activity, negative = inhibition” value was -6.09%.
`CCOc1ccccc1/C=C(\C#N)C(N)=O`: the AC50 was 2000 nM (active).
As for `Cc1nc2c(OCc3ccccc3)cccn2c1CC#N`, the AC50 is 398 nM (active).
In the case of `O=C(/C=C/c1ccccc1Cl)NCCN1CCOCC1`, the “activity, negative = inhibition” value was -27.1%.
Same read-out and setting: next, `CCN1C/C(=C\c2cccc(C)c2)c2nc3ccccc3c(C(=O)O)c2C1`: 5.47%; `O=C(O)CCNc1ncnc2nc[nH]c12`: -6.59% [at 11.4 µM]; `C[N+]1(NCC[N@@+]2(C)CCc3ccccc3C2)CCCCC1`: -12.7% [at 11.4 µM].
Take `CC(C)(C)N1C(=O)[C@H]2[C@@H]3[C@H](O)C=CC(=O)[C@H]3CC[C@H]2C1=O`: the activity, negative = inhibition was -5.4% [at 11.4 µM].
As to `COc1ccccc1-c1nc(NCc2ccccc2)c2ccccc2n1`, the AC50 is 398 nM (active).
The same measure, in the same setting: the value for `c1ccc(CNc2ccnc(-c3ccoc3)n2)cc1` was 2510 nM (active).
With `O=S(=O)(Nc1ccc(Cc2ccncc2)cc1)c1cccs1`, the AC50 was 126 nM (active).
Turning to `O=C(c1ccccc1)c1ccc(OCCn2cnc3ccccc3c2=O)cc1`, the “activity, negative = inhibition” value was -15.9%.
Consider `COc1ccc(-n2c(=O)c(CCc3ccccc3)nc3cnc(OC)nc32)cc1`, for which the AC50 is 15800 nM (active).
In the case of `C[C@H](N)C(=O)O`, the “activity, negative = inhibition” value is -18.8%.
For the compound `O=C(CN1C(=O)C2C3C=CC(C3)C2C1=O)Nc1ccc(C(=O)O)cc1` (stereo unspecified), the “activity, negative = inhibition” value was -3.43%.
For `CC(=O)NC1(c2cccc(F)c2)CCN(CC(=O)NC(C)C)CC1`, the “activity, negative = inhibition” value is 21.3%.
Regarding `CC(c1ccc(Cl)cc1)n1c(-c2ccc3ccccc3n2)n[nH]c1=S` (stereo unspecified), the AC50 was 11200 nM (active).
The same measure, in the same setting: next, `O=C(c1ccccc1)[C@H](Nc1ccc2ccccc2c1)c1ccccc1`: 794 nM (active); `CCc1cccc2c(-c3ccccc3)c3c(nc12)OCC3`: 316 nM (active).
Turning to `O=C(Nc1cccc(F)c1)N1CCCC2(CCNCC2)C1`, the “activity, negative = inhibition” value was -9.33%.
Turning to `O=C1CC(=O)C(n2cncn2)C(c2cccc(Cl)c2)C1` (stereo unspecified), the “activity, negative = inhibition” value is 6.34%.
As to `Cc1nc2ccccc2n1CC(=O)N/N=C\C=C\c1ccccc1`, the AC50 is 5010 nM (active).
For `Cc1c(C(=O)NC2CCCc3ccccc32)oc2ccc(S(=O)(=O)N3CCOCC3)cc12` (stereo unspecified), the “activity, negative = inhibition” value is -18%.
For `COc1ccc(-c2cc(C(F)(F)F)nc(NCc3cccnc3)n2)cc1`, the AC50 was 794 nM (active).
In the case of `O=C(Nc1nccs1)c1sc2cc(Cl)ccc2c1Cl`, the AC50 was 112 nM (active).
The same measure, in the same setting: the value for `N#Cc1cccc(-c2nc3cnc(Oc4cccc(Cl)c4)nc3n(C3CC3)c2=O)c1` was 2510 nM (active); that for `CC(C)[C@H](N)c1nnc(SC/C=C/c2ccccc2)o1` was 631 nM (active).
For the compound `COC(=O)Cn1c(=O)c2c(nc(Br)n2Cc2ccccc2Cl)n(C)c1=O`, the “activity, negative = inhibition” value is -11.9%.
`CCCCCCCCCCCCCCC[C@H](O)[C@H](N)CO`: the “activity, negative = inhibition” value was -4.79%.
As for `O=c1ncn(-c2ccccc2F)c2ncccc12`, the “activity, negative = inhibition” value is -9.76%.
Consider `Nc1nc(=S)[nH]c2c1C1(CCCC1)Cc1ccccc1-2`, for which the AC50 was 891 nM (active).
As for `COc1ccc(CN2CCN(C(=O)CC(C)C)CC2)c(OC)c1OC`, the “activity, negative = inhibition” value is 23.3%.
